MRP1 act: H69AR viability gain despite doxorubicin, primary screen, MRP-1 activator project, H69AR cells, CellTiter-Glo. viability rescue. viability increase, % at 10 µM. 140,000 tested, 0.61% active;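 active = viability gain under doxorubicin at or above a set limit, the compound median plus 3 SD, cut at about 4.7% in these data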;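 also: MRP-1 overexpressing cells given doxorubicin 25 µM after compound pretreatment; 18-22 h compound pretreatment then 72 h with doxorubicin before readout; 0% = doxorubicin-only wells and 100% = vehicle-treated cells without doxorubicin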
sEH inh: soluble epoxide hydrolase inhibitors, primary screen, biochemical, human sEH. inhibition, % at 2 µM. recombinant human sEH enzymatic activity assay. Bifunctional epoxide hydrolase 2 (Homo sapiens), P34913. AID 707, 2007. 91,000 tested, 0.34% active; in the data active = inhibition above about 80%
Target sequence (P34913 whole entry, looked up): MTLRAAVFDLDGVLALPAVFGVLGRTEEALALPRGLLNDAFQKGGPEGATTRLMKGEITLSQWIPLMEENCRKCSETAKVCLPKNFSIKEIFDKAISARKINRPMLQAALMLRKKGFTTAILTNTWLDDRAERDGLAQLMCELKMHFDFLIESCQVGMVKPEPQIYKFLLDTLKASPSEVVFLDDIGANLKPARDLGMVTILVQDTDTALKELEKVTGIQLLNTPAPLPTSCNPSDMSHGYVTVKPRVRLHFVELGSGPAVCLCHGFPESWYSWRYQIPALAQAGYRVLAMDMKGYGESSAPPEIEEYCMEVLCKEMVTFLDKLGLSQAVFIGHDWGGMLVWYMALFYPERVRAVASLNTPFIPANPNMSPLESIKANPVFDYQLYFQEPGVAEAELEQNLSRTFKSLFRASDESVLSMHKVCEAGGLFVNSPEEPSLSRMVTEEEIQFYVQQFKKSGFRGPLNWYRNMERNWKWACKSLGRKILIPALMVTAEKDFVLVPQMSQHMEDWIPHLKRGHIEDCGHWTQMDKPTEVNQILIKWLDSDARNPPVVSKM
sEH activator: soluble epoxide hydrolase activators, primary screen, biochemical, human sEH | Bifunctional epoxide hydrolase 2 (Homo sapiens), P34913 | purified human sEH enzymatic activity, activator screen | activation, % at 2 µM | 91,000 tested, 0.04% active; in the data active = activation above about 37%
SDO1 yeast rescue: growth rescue of sdo1-depleted yeast, primary screen, S. cerevisiae, bone marrow failure model. S. cerevisiae sdo1-depleted JHY4D growth rescue, OD600 30 h; active compounds read high; pdr5 snq2 efflux-pump mutant strain. z-score at 10 µM. 140,000 tested, 0.21% active. AID 817, 2007;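 active = z-score above 3 at both the 24 hr and the 30 hr optical density reads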;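 also: z-score against mean and SD of all compound wells on the same plate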
Phagocyt inh: inhibitors of macrophage phagocytosis, primary screen, imaging, J774A.1 cells, IgG beads. inhibition, % at 5 µM. AID 1029, 2008. 110,000 tested, 0.07% active. J774A.1 macrophage IgG-bead phagocytosis;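 active = inhibition above the mean of the plate negative controls plus 5 SD, cut at about 13% in these data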;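 also: phagocytic index as fraction of beads internalized from green versus red external bead signal; plate controls were DMSO negative control for no effect and cytochalasin-D positive control for full effect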
MRP reversal: reversal of MRP1-mediated doxorubicin resistance, primary screen, H69AR cells, doxorubicin co-treatment | H69AR cells + 2 uM doxorubicin, CellTiter-Glo, 72 h | 85,000 tested, 0.04% active | AID 602, 2007 | differential viability (reversal), % at 10 µM;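 active = viability drop by adding the cancer drug above about 55%, with treated viability meeting a 40% cutoff, limit read from the data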;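 also: viability without doxorubicin minus viability with 2 µM doxorubicin for each compound; larger differential means the compound sensitizes cells more to doxorubicin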
* = called active by the depositor; · = no result given; [ ] = remark or other dose. This is a sample that favours compounds with a hit; in the whole collection about 1% have one here.

SMILES	MRP1 act	sEH inh	sEH activator	SDO1 yeast rescue	Phagocyt inh	MRP reversal
Cc1cccc(NC(=O)c2cccc(NS(=O)(=O)c3ccc(Cl)cc3)c2)c1	0	23	-22	-0.53	2	·
Cn1ncc(N=Cc2ccccc2)c1C(=O)Nc1cccc(Cl)c1	-2	-10	14	-0.35	0	-31
CCC1(C)Cc2c(sc3nnn(CC(=O)Nc4ccccc4)c(=O)c23)CO1 (stereo unspecified)	5.0*	9	-6	-0.78	-1	·
Cc1oc2c(O)c(O)ccc2c(=O)c1-c1cnn(-c2ccccc2)c1	4.9*	5	-5	1.3	·	·
CCCn1c(SC(C(=O)Nc2cccc(OC)c2)c2ccccc2)nc2ccccc2c1=O (stereo unspecified)	-3	·	·	-0.09	-14	·
Cc1ccc2nc(/C(C#N)=C\c3ccc([N+](=O)[O-])o3)[nH]c2c1	-7	-2	2	-2.2	33*[fluoresces]	·
COc1ccccc1C1CC(c2cccs2)=Nc2ccccc2S1 (stereo unspecified)	-2	10	-11	-1.5	-1	6
O=C(NCCC1=CCCCC1)C1CCCN(c2nc3ccccc3o2)C1 (stereo unspecified)	-2	96*	-96	-1.4	·	-1
Nc1nnc(CSCc2ccc(Cl)cc2Cl)s1	2	·	·	0.77	-4	·
C=CCNS(=O)(=O)c1nc(C)c(Cl)c(C)c1C#N	-3	·	·	0.41	27*	1
COCc1cc(C)nc(OCC(=O)N/N=C/c2ccc(-c3cc([N+](=O)[O-])ccc3C)o2)c1C#N	4.7*	3	-3	-0.16	-1	·
Cc1nc(NC(=S)NC(=O)c2cccs2)sc1C(=O)N(C)C	7.2*	-3	5	-0.83	0	·
Cc1ccc(-n2nnnc2SCC(=O)NCCC2=CCCCC2)c(C)c1	0	82*	-82	-1.5	·	7
Cc1ccccc1C(=O)O/N=C(\N)c1ccncc1	0	·	·	-0.2	0	·
CN(c1ccccc1)S(=O)(=O)c1ccc(NC(=S)NC(=O)c2ccccc2)cc1	0	6	-4	-1.4	2	·
CCc1nc2ccccc2c(=O)n1CCCCn1c(CC)nc2ccccc2c1=O	·	·	·	·	·	-24
CSc1nc(C)c(Cl)c(C)c1C#N	-3	·	·	-0.26	-3	8
CCOc1ccccc1N/C(=N/c1nc(C)cc(C)n1)NC(=O)Nc1ccc(Cl)c(Cl)c1	2	·	·	1.4	5	·
CCCCCCOC(=O)c1ccc(NC(=O)c2cc(OC)c(OC)c(OC)c2Br)cc1	4.9*	28	-29	-0.76	·	·
O=C(N/N=C/c1cc([N+](=O)[O-])cc([N+](=O)[O-])c1O)/C(=C\c1cccs1)NC(=O)c1ccccc1	4.8*	·	·	0.37	-4	·
O=C1N/C(=N\N=C\c2cccs2)SC1Cc1ccc(Cl)cc1Cl (stereo unspecified)	-5	·	·	0.3	-8	·
COc1ccc(C(C)=O)cc1CSc1nnc(Nc2ccccc2C)s1	6.0*	·	·	-1.4	-2	·
COc1ccc(C(C)=O)cc1CSc1nnc(Nc2ccc(C)cc2C)s1	1	·	·	-0.73	-4	·
COc1ccc(C(=O)NCc2nnc(SCC(=O)N3CCc4ccccc43)n2CCc2ccccc2)cc1	0	·	·	0.25	-3	·
Cc1cccc2c1-c1sc(C(=O)Nc3nccs3)cc1CO2	0	-52	53*	-1.1	0	-20
SMILES	MRP1 act	sEH inh	sEH activator	SDO1 yeast rescue	Phagocyt inh	MRP reversal
COc1ccc(C2=NOC(CN3C(=O)c4ccccc4S3(=O)=O)C2)cc1 (stereo unspecified)	-3	-3	3	-0.62	38*	-1
COC(=O)c1ccc(OC(=O)c2ccc(OC)c(OC)c2)c(OC)c1	-2	-36	38*	-0.36	-1	9
COc1ccccc1C1CC(c2ccc(Cl)cc2Cl)Nc2nc(N)nn21 (stereo unspecified)	5.6*	1	1	0.78	0	6
CC1CC(C)CN(C(=S)Nc2ccc(SC(F)F)cc2)C1 (stereo unspecified)	5.0*	·	·	-1.4	-8	·
Cc1cccc(OCCNC(=O)c2ccc(Oc3ccc(C(F)(F)F)cc3[N+](=O)[O-])cc2)c1	8.2*	11	-9	-1.3	-4	·
C=CCOc1c(CNc2ccc(C(=O)O)cc2)cccc1OCC	6.7*	3	-5	0.12	·	·
COc1ccc(-n2c(C)nc(=O)c(-c3ccccc3)c2C)cc1	8.2*	6	-4	2.5	·	4
Cc1ccc(C(C(=O)NC(C)(C)C)N(Cc2ccco2)C(=O)CCC(=O)Nc2nccs2)cc1 (stereo unspecified)	·	7	-5	·	·	-3
CC(C)NC(=O)COC(=O)c1ccc(Oc2ccccc2)cc1	0	-6	4	-1.4	-1	·
CCC(C)c1ccc(O)c(NC(=O)c2ncn[nH]2)c1 (stereo unspecified)	5.3*	-15	15	0.49	1	10
C#CC(=O)N(c1ccc(OC)c(OC)c1)C(C(=O)NC1CCCC1)c1cccs1 (stereo unspecified)	-3	2	0	0.67	0	·
Cc1cccc2cc(CN(Cc3ccccc3)C(=O)c3cccc(F)c3)c(Cl)nc12	-3	10	-9	-0.97	·	·
COc1cc(C2Nc3cccc4cccc(c34)N2)cc(OC)c1O	6.5*	-9	8	0.1	·	-22
COC(=O)/C(=C/Nc1ccc(O)cc1)[N+](=O)[O-]	5.2*	-14	13	1.1	0	-26
CCN(CC(=O)NC(C)C)C(=O)c1ccc(Cl)cc1	6.0*	·	·	1.5	-13	·
Cc1ccc(NC(=O)NC2CCN(S(=O)(=O)c3ccc(F)cc3)CC2)cc1	-1	85*	-84	0.2	·	2
O=C(Nc1ccc2c(c1)nc1n2CCN(Cc2ccccc2)C1)NC1CCCCC1	0	91*	-91	0.14	-1	0
C/C(=N\NC(=O)c1cccc(S(=O)(=O)Nc2ccccc2Cl)c1)c1ccc(-n2ccnc2)cc1	-2	87*	-87	0.31	0	·
Cc1nn(C(C)C(=O)NCc2ccccc2)c(C)c1[N+](=O)[O-] (stereo unspecified)	-1	3	-2	0.12	·	·

Compound activity: PubChem BioAssay, several laboratories
